The text below walks through data of PubChem BioAssay (NCI).

Holding throughout (assay): NCI-60 one-dose screen, 48 h (100 = growth as untreated, 0 = no growth, -100 = all killed)
Holding throughout (settings): 10 µM unless noted

Assay [1] deals with HCT-15 colon.
The test system of assay [2] is HT29 colon.
Assay [3] deals with SNB-75 CNS.
Assay [4] deals with SNB-19 CNS.
Assay [5] deals with U251 CNS.
In assay [6] the test system is PC-3 prostate.
Assay [7] deals with SK-MEL-5 melanoma.
Assay [8] deals with UACC-62 melanoma.
Assay [9] has as its system LOX IMVI melanoma.
The subject of assay [10] is SK-MEL-28 melanoma.

About 83,000 compounds went through this panel and 20% of them were active in at least one assay; those are over-represented in the sample as a whole.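 Negative percent growth values reflect cell death: -40 means 40% of the cells present at the start died, and -100 means all died.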 A number with no mark means an inactive call. Active and inactive are the calls of the source. Rule for the calls: active = growth percent below 10; inactive = the rest.

`c1ccc2c(c1)ncn2-c1nc2ccccc2n2c1nc1ccccc12`: the growth in assay [1] was 43.1%; in assay [2], 40.9%; in assay [3] it was 81.3%; in assay [4], 86.8%; in assay [5], 87.6%; in [6], 72.4%. The growth was 55.8% in [7], 77.3% in [8], 79.1% in assay [9] and 107% in [10].
As to `COc1cc(/C=C/C(=O)c2cccc(-n3cc(-c4ccccc4)[nH]c3=O)c2)cc(OC)c1OC`, the growth in assay [1] was 0.0594% (active); in [2], -72% (active); in assay [3], 34.2%; in [4] it was 20.2%; in assay [5], -78.6% (active); in assay [6], 7.64% (active). The growth was -90.1% (active) in [7], -86.3% (active) in assay [8], -85.2% (active) in [9] and -48.4% (active) in [10].
With `CC(C)OC(=O)OCOP(=O)(OCOC(=O)OC(C)C)C1CCCN(O)C1=O` (stereo not given), the growth in assay [1] was 33.4%; in [2], 5.87% (active); in assay [3] it was 57.6%; in [4] it was 21.5%; in assay [5], 15.2%; in assay [6], 60.5%. Besides, the growth in assay [7] is 30.9%; in [8], 23.6%; in [9], 39%; in assay [10], 15.2%.
Turning to `CC/C=C/[C@@H]1C=C[C@@H]2CCC[C@H]2[C@@H]1CC[C@H](O)[C@H](C)N`, the growth in [1] was -73.8% (active); in assay [2], 2.11% (active); in [3], 22.4%; in assay [4], -41.2% (active); in [5] it was -79.7% (active); in assay [6] it was 30.4%. Also, the growth in assay [7] was -92.8% (active); in assay [8], -42.1% (active); in assay [9], -91.6% (active); in [10] it was -87.1% (active).
With `N#C/C(=C\c1ccc(Br)cc1)n1nnc2ccccc21`, the growth in assay [1] is 2.5% (active); in assay [2] it was 3.79% (active); in [3], 24.8%; in assay [4] it was 29%; in [5], -35.7% (active); in assay [6], 12.7%. For the same compound, the growth is 6.25% (active) in assay [7], 14% in [8], -75% (active) in assay [9] and 6.49% (active) in [10].
On to `O=C(CCCCCCCn1cc(-c2cccnc2)nn1)Nc1ccccc1-c1ccccc1`, for which the growth in [1] is 24.1%; in [2], 39%; in [3], 92.3%; in assay [4], 48.2%; in assay [5], 31.1%; in assay [6] it was 49.3%. Further, the growth is 30.5% in [7], 60.6% in assay [8], 57.3% in assay [9] and 71% in assay [10].
With `COc1ccc(-c2nc3sc4c(c3c(=O)[nH]2)CCCC4)c2ccccc12`, the growth in assay [1] was 6.37% (active); in assay [2] it was -0.244% (active); in assay [3], -25.5% (active); in assay [4], 36%; in assay [5], 6.38% (active); in assay [6], 11.7%. Further, the growth was 18.1% in [7], 24.4% in assay [8], 26.9% in assay [9] and -5.17% (active) in [10].
As to `O=C(O)C1C[C@](O)(c2ccc(F)cc2)[C@@H](c2ccc(F)cc2)O1` (stereo not given in full), the growth was 131% in assay [1]; 120% in assay [2]; 114% in assay [3]; 97.5% in [4]; 110% in [5]; 85.9% in assay [6]. Also, the growth in [7] is 129%; in assay [8], 108%; in [9], 111%; in [10], 129%.
In the case of `Cc1nc(Nc2ccccn2)sc1C(=O)/C=C/c1ccc(Br)cc1`, the growth is 30.4% in assay [1]; 25.9% in [2]; 40.2% in assay [3]; 69.2% in assay [4]; 59.8% in [5]; 56.3% in assay [6]. In addition, the growth in assay [7] was 84.7%; in assay [8], 61.5%; in [9] it was 32.2%; in assay [10], 99.6%.
For `Cn1nnnc1-c1ccc(N)cc1`, the growth was 98.9% in [1]; 95% in assay [2]; 88.4% in [3]; 105% in assay [4]; 100% in [5]; 93.9% in assay [6]. Besides, the growth in assay [7] was 102%; in assay [8] it was 99.7%; in assay [9], 95.1%; in [10], 103%.
On to `Oc1[nH]c2ccccc2c1/C=c1/cc2c(c(-c3ccc(F)cc3)n1)=Nc1ccccc1-2`, for which the growth in [1] was -18.1% (active); in assay [2], -41.7% (active); in assay [3], -2.31% (active); in [4] it was 25.2%; in assay [5], -57.8% (active); in [6], -14.8% (active). Further, the growth in assay [7] was -38.9% (active); in assay [8] it was -56% (active); in assay [9] it was -58.1% (active); in assay [10], -47.3% (active).
With `COc1ccc(NC(=O)C(=O)c2c[nH]c3ccc(F)cc23)cc1`, the growth in assay [1] was 99.2%; in assay [2] it was 88.4%; in assay [3] it was 99.7%; in assay [4], 104%; in [5], 91%; in assay [6] it was 91.5%. For the same compound, the growth in assay [7] was 97.4%; in [8], 99.3%; in assay [9], 105%; in [10], 109%.
